Assay outcomes as filed in PubChem.
Only some compounds are listed: those with a hit (about 13% of all), similar ones and a draw of the others.
HCV inhibitor – HCV inhibition; Huh7.5.1 HCVcc-Cre infection, luciferase reporter, 44 h; Potency, µM (doses to about 41.8 µM), for inactives: at the highest dose activity change, negative = inhibition, most hits filed as inhibitors; 340,000 compounds, 3.4% hits; AID 651820; further: potency means the concentration at half of the fitted maximal effect
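Antiviral activity was scored by luciferase reporter output from cells infected with HCVcc-Cre (~0.5 moi) in presence of compound, 44 h infection period, cells seeded 1,000/well 4 h prior.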
HCMV inh – blocks human cytomegalovirus replication. AID 1259415. HFF cells, HCMV-luciferase reporter, 72 h; hits give low values. 410,000 compounds, 4.5% hits. activity change, negative = inhibition, % at 57.5 µM; in the data active means activity change below about -60%; inconclusive means no clear call, values can overlap the other calls; inactive means above about -39%
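Cell-based, HFFs, 1000 cells/well, 16 h 37C; cpds in DMSO + HCMV-luc, MOI 1 PFU/cell; 72 h 37C; OneGlo luminescence after 5 min RT; norm. to buffer vs Salinomycin 10uM.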
Pf growth 96h – P. falciparum growth inhibition at 96 hours | 320,000 compounds, 6.9% hits | Potency, µM (top dose mostly 28.7 µM), for the others: at the highest dose activity change, negative = inhibition, hits mostly inhibitors | P. falciparum luciferase reporter growth, 96 h | AID 504834; further: potency means the concentration at half of the fitted maximal effect
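P. falciparum expressing integrated firefly luciferase, in erythrocytes at 2% hematocrit, 0.05% parasitemia, incubated with compounds 96 h at 37 C, 5% CO2. Growth inhibition read as loss of luminescence; two-generation exposure targets delayed-death apicoplast inhibitors.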
Pf growth 48h – P. falciparum growth inhibition at 48 hours (one generation). Potency, µM (highest dose often 28.7 µM), for inactives: top-dose activity change, negative = inhibition, actives largely listed as inhibitors. P. falciparum luciferase growth in erythrocytes, 48 h. 310,000 compounds, 5.9% hits; further: potency means the concentration at half of the fitted maximal effect
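In quantitative HTS format, infected erythrocytes bearing luciferase-reporter parasites were treated for a single generation at 37 C. Luminescence after adding detection reagent served as the growth measure.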
Starred values were filed as active, the others as inactive; i = inactive; ? = inconclusive; . = not tested or not shown. Unless noted, the call rests on the fitted dose curve; in most records, active means well fitted inhibition curve with a large enough effect; inconclusive means small, poorly fitted or top-dose-only effect, or another doubt; inactive means no such curve, though single readings can be large or run the other way. On the % scale 0 is the no-effect control and ±100 the full control effect.

SMILES | HCV inhibitor | HCMV inh | Pf growth 96h | Pf growth 48h
CN(C)CCN(Cc1ccco1)C(=O)c1cc2c(Cl)nc3ccccc3c2s1 | 10µM* | ? | -3% | ?
COC(=O)C1=C(C(=O)OC)[C@@H]2N(C)c3ccc(OC)cc3[C@@]23C[C@@H](C(=O)OC)N(S(=O)(=O)c2ccc([N+](=O)[O-])cc2)C3=N1 | -1% | 13 | 13µM* | 7.4µM*
Cc1nn2c(COc3ccc(NC(=O)c4ccccc4Cl)cc3)nnc2c2ccccc12 | ? | -18 | 4.1µM* | 12µM*
CCc1cc2c(NCCO)ncnc2s1 | -14% | ? | . | 8%
CCC(C)Sc1ccc([C@@H]2[C@@H]3C(=O)N(C)C(=O)[C@@H]3[C@]3(C(=O)OC)CCCCN23)cc1OC (stereo partly drawn) | -5% | 70 | ? | ?
Cc1ccc(-c2cc(N)n(-c3ccccc3)n2)cc1 | -9% | 77 | 138% | 101%
Nc1cc(-c2ccccc2)nc2ccccc12 | . | 8 | . | .
O=C(Nc1ccc(F)cc1)c1oc2ccccc2c1NC(=O)C1CC1 | -6% | -60* | 7% | ?
CCOC(=O)c1cccc(NC(=O)CSc2ncc3c(n2)-c2ccc(Cl)cc2N(Cc2ccccc2)S3(=O)=O)c1 | . | 7 | . | .
CN1CCc2c(sc(NC(=O)C3CCCCC3)c2C(N)=O)C1 | 6% | 35 | -7% | 8%
COC(=O)C1CSc2[nH]c(=O)sc2C1c1ccc(OC)c(OC)c1 (stereo not drawn) | -3% | ? | ? | 10µM*
COc1cc(C(C)=O)ccc1OCC(=O)Nc1cc(Cl)ccc1-n1cncn1 | ? | -1 | -24% | -1%
Cc1c(N(C)S(=O)(=O)c2cc(C(=O)N3CCCC3)ccc2Cl)c(=O)n(-c2ccccc2)n1C | 5% | -2 | 4.7µM* | 13µM*
O=C(N/N=C/c1ccc(Br)s1)c1ccc([N+](=O)[O-])cc1 | ? | 1 | -11% | 2.1µM*
Cc1ccccc1-c1noc(-c2cccnc2N(C)Cc2ccc(Cl)cc2)n1 | . | -7 | . | .
COCCn1c(C)cc(O)c(C(c2ccccc2OC)N2CCCCC2)c1=O (stereo not drawn) | . | -6 | . | .
CC(C)N(Cc1nccn1C)C(=O)c1cc(COc2ccc(F)cc2Cl)on1 | -54% | -97* | -27% | ?
Cc1ccc(-n2nnc(-c3nsc(NC(=O)c4ccc(C)c(C)c4)n3)c2C)cc1 | . | 0 | . | .
COCC(=O)N1[C@@H]2c3cccc(=O)n3C[C@@H]2[C@@H](CO)[C@@H]1C(=O)NCc1ccccc1F | . | 0 | . | .
CN(C)CCNC(C(=O)Nc1cccc(C(F)(F)F)c1)c1ccccc1 (stereo not drawn) | -16% | -15 | -12% | -30%
COc1cc(/C=N/Nc2nc(N3CCCC3)nc(N3CCCC3)n2)ccc1O | ? | 7 | . | ?
CCc1ccc2nc(Nc3nc(COC)cc(=O)[nH]3)nc(C)c2c1 | ? | -27 | -25% | ?
O=C(COc1ccccc1)Nc1ccc2c(c1)Cc1cc(NC(=O)COc3ccccc3)ccc1-2 | ? | -80* | ? | -6%
Cc1cc(C)c2c(n1)nn1c(N3CCN(Cc4ccccc4)CC3)cc(C)nc21 | 17% | 25 | . | -16%
C=CCn1c(=O)/c(=C/c2cc(OC)c(OC)c(OC)c2)s/c1=C(/C#N)c1nc2ccccc2n1C | ? | -20 | 80% | 5.2µM*
SMILES | HCV inhibitor | HCMV inh | Pf growth 96h | Pf growth 48h
Fc1ccc(-c2noc3ncnc(NCCCN4CCN(c5ccccc5)CC4)c23)cc1 | . | -24 | . | .
Cn1nccc1C(=O)N(CCN1CCCCC1)CC1CCCN(C2CCCC2)C1 (stereo not drawn) | 14µM* | 34 | 65% | -19%
C/C(=N\NC(=S)Nc1cccc(C)c1)c1cc2ccccc2o1 | ? | -17 | 8.3µM* | ?
Cc1ccc(C)c(NC(=O)CSc2c(C)cnc3c2c(=O)n(C)c(=O)n3C)c1 | . | 13 | . | .
CC(C)CNc1nc(N)c([N+](=O)[O-])c(N2CCCCCC2)n1 | ? | -99* | 10µM* | ?
Cc1cc(OCC(=O)Nc2ccc(C(=O)OC3CCCCC3)cc2)cc(C)c1Cl | . | -15 | . | .
O=S1(=O)CC(N2CCC(c3ccccc3)CC2)CN1Cc1cn(Cc2ccc(C(F)(F)F)cc2)nn1 (stereo not drawn) | . | -34 | . | .
Cc1oc(-c2ccc(Cl)cc2)nc1CN1CCCC(C(=O)NCCCN2CCOCC2)C1 (stereo not drawn) | 6.3µM* | ? | 97% | ?
Cc1cc(NC(=O)c2cc(C)on2)n(-c2ccccc2)n1 | 6% | 9 | 63% | 16%
COc1ccc(C(=O)C(CCC(CNC(C)(C)C)C(=O)c2ccc(OC)cc2)CNC(C)(C)C)cc1 (stereo not drawn) | ? | -98* | ? | 7.4µM*
COc1cccc(N2CC(NC(=O)C3CCCCC3)CC2=O)c1 (stereo not drawn) | . | -17 | . | .
